In PubChem BioAssay AID2629 (Broad Institute, 2010):
Where “and” joins values, the source holds several entries; their conditions need not be identical. Equal values may be shown once. Among all 320,000 compounds or so, about 1,900 (0.59%) were called active. No stated cut-off is given here; in the data, active means inhibition mostly above about 10% (no sharp cut-off); inactive means mostly below about 6.7%. The sample as a whole holds a higher share of actives than the screen did.

What follows are compounds tested against Protein LANA1 (Human herpesvirus 8 type P (isolate GK18)) (UniProt Q9QR71) (assay: blockers of LANA interaction with H2A/H2B – biochemical, FP readout, HTS, primary screen (AID 2629)). Conditions: cell-free LANA-H2A/H2B peptide, fluorescence polarization, stronger effect = higher value, concentration not given here.
Sequence of Protein LANA1 (Human herpesvirus 8 type P (isolate GK18)) (Q9QR71 whole entry, looked up): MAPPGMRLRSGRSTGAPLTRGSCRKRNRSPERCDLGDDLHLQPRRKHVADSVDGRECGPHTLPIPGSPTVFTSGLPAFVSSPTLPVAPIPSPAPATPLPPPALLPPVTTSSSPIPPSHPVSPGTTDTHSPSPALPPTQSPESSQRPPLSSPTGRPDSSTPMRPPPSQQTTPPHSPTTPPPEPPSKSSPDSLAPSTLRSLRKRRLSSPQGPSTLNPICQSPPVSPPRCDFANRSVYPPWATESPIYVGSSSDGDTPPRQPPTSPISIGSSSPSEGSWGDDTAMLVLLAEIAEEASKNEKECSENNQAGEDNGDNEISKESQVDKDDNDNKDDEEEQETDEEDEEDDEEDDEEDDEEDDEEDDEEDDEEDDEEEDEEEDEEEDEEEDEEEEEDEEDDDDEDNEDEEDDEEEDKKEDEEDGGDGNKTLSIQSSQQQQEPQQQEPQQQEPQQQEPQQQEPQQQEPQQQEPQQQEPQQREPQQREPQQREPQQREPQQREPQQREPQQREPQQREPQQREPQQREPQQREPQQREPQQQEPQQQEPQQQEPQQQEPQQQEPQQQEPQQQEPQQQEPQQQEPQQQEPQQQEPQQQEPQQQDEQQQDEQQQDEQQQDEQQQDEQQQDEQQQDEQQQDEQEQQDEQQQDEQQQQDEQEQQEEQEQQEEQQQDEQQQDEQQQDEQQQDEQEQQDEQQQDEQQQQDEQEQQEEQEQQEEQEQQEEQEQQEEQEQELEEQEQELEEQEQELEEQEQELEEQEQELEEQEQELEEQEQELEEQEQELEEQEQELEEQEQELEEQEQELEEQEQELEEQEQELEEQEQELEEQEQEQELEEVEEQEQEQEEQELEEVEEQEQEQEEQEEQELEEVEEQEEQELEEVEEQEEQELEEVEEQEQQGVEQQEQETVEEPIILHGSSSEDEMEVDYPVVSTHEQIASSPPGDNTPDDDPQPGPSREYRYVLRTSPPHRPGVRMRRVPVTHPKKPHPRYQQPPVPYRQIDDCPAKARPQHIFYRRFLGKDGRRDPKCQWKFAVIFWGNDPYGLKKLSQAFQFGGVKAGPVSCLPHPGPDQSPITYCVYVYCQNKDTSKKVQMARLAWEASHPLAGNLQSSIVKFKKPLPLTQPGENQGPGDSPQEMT

| SMILES | inhibition |
| --- | --- |
| COc1cc(NC(=O)COC(=O)c2cnc(C)cn2)c(C)cc1[N+](=O)[O-] | 0.629% (inactive) |
| O=C(CCc1ccccc1)NNC(=O)COc1ccc(Cl)cc1 | 77.8% (active) |
| COc1ccc(N2CCN(C(=O)CCNC(=O)c3ccc(Br)cc3)CC2)cc1 | -8.47% (inactive) |
| COC(=O)C1=C(C)NC2=C(C(=O)c3ccccc32)C1c1ccc(-c2ccc(C(=O)O)cc2)o1 (stereo unspecified) | 3.17% (inactive) |
| O=C(NC(CC(=O)N1CCN(c2ccccc2)CC1)c1ccccc1)c1ccccc1Cl (stereo unspecified) | 4.7% (inactive) |
| Oc1ccc(N2CCN(C(=S)NCc3ccccc3)CC2)cc1 | -0.124% (inactive) |
| O=c1cc(-c2ccccc2)[nH]c2cc(F)ccc12 | -0.193% (inactive) |
| CCOC(=O)Cn1c(-c2cccnc2Cl)nc2ccccc21 | 6.09% (inactive) |
| CSCCC(NS(=O)(=O)c1ccc(C)cc1)C(=O)NCCc1c[nH]c2ccccc12 (stereo unspecified) | -5.03% (inactive) |
| CCN(CC)CCOc1ccc2c(c1)C(=NNC(=O)c1ccccn1)c1cc(OCCN(CC)CC)ccc1-2 | -1.56% (inactive) |
| COc1ccc(C)cc1NC(=O)CSc1ccc(Cl)cc1 | -4.45% (inactive) |
| O=C(CN1CCN(c2ncccn2)CC1)Nc1ccccc1C(F)(F)F | 0.982% (inactive) |
| COc1ccc2c(C)cc3nnnn3c2c1 | 6.55% (inactive) |
| Cn1c(SCC(=O)OC2CCCCC2)nnc1-c1ccc(S(=O)(=O)N2CCCC2)cc1 | 5.59% (inactive) |
| O=C(Nc1cccc(-c2cscn2)c1)C1CCN(Cc2ccsc2)CC1 | 4.95% (inactive) |
| CCOc1ccc(CCNC(=O)COC(=O)c2c(OC)cccc2OC)cc1OCC | 1.41% (inactive) |
| CSc1ccc(Cl)c(C(=O)OCC(=O)N2CCNC2=O)c1 | 2.35% (inactive) |
| Cn1c(=O)[nH]c(=O)c2c1nc(NCCCn1ccnc1)n2Cc1cccc(Br)c1 | 17.2% (active) |
| O=C(Nc1ccccc1C(=O)N1CCCCC1)c1ccco1 | 20.4% (active) |
| O=c1[nH]n2c(=O)c3c([nH]c2c1N=Nc1ccccc1)CCC3 | -4.38% (inactive) |
| COc1ccc(S(=O)(=O)N(C)C[C@H]2Oc3c(NC(=O)Nc4ccc5c(c4)OCO5)cccc3C(=O)N([C@H](C)CO)C[C@@H]2C)cc1 | 16.9% (active) |
| CSCC(NS(=O)(=O)c1ccc(C)cc1)C(=O)O (stereo unspecified) | 4.08% (inactive) |
| CN(CC(=O)Nc1c(Cl)cccc1Cl)C(=O)CNC(=O)C1CCCCC1 | -5.68% (inactive) |
| CC(CC(=O)N1CCN(S(=O)(=O)c2ccccc2)CC1)n1cncn1 (stereo unspecified) | 0.88% (inactive) |
| S=c1[nH]nc(Nc2ccccc2)s1 | 6.41% (inactive) |
| CCCn1nc2cc(C(=O)NCc3ccccc3)ccc2c1OCC | 3.43% (inactive) |

| SMILES | inhibition |
| --- | --- |
| COc1ccc(/C(C)=N/N2CCOCC2)c(O)c1 | 25.4% (active) |
| O=C(CNC(=O)c1ccc(-c2ccccc2)cc1)OCc1ccc(Cl)cc1 | -3.98% (inactive) |
| CCCCNC(=O)OCCSCCS(=O)(=O)c1ccc(Cl)cc1 | -3.62% (inactive) |
| Cc1ccc(C)c(NC(=O)COC(=O)Cn2c(C)csc2=O)c1 | -0.0986% (inactive) |
| O=C(CN1CCCCCC1)Nc1ccc(S(=O)(=O)N2CCCCC2)cc1 | 7.61% (inactive) |
| O=C(CNCc1ccc(F)cc1)Nc1ccccc1-c1ccccc1 | -4% (inactive) |
| CCCCCCCCCCOC(=O)Cn1c(COc2cccc(OC)c2)[n+](C)c2ccccc21 | 6.12% (inactive) |
| Cc1onc(-c2ccccc2)c1C(=O)Nc1ccccc1C#N | 1.04% (inactive) |
| COc1cc(CNCc2ccc(OC)c3ccccc23)cc(OC)c1OC | -2.97% (inactive) |
| CN1C(=O)c2cccc3c(N)ccc(c23)C1=O | 25.3% (active) |
| Cc1ccc(C)c(NC(=O)COC(=O)CSc2ccccc2)c1 | -1.08% (inactive) |
| O=C(O)Cc1csc(-c2cccc(Oc3ccccc3)c2)n1 | -3.8% (inactive) and 4.18% (inactive) |
| CN(CC(=O)NCCc1ccc(S(N)(=O)=O)cc1)CC(=O)Nc1ccc(Cl)cc1 | -9.65% (inactive) |
| Cc1ccc(S(=O)(=O)NC(C(=O)N2CCOCCOCCOCCOCC2)c2ccccc2)cc1 (stereo unspecified) | -3.32% (inactive) |
| CCn1ccnc1CN1CCCC(C(=O)c2ccc3c4c(cccc24)CC3)C1 (stereo unspecified) | 25.9% (active) |
| Cn1c(=O)c(=O)n(C)c2cc(S(=O)(=O)NCCN3CCN(c4ccccc4F)CC3)ccc21 | 2.45% (inactive) |
| O=S(=O)(NC1CCCCC1N1CCCCC1)c1ccc(Cl)cc1 (stereo unspecified) | 9.78% (inactive) |
| Cc1coc2c1c(C)cc1oc(=O)c(CC(=O)NCC(=O)N[C@H](C(=O)O)C(C)C)c(C)c12 | 1.45% (inactive) |
| COc1cccc(N(C(=O)c2ccn[nH]2)C2(C(=O)Nc3c(C)cccc3C)CCCCC2)c1 | 83.6% (active) |
| CCN(C(=O)COC(=O)c1ccccc1O)c1cccc2ccccc12 | 4.86% (inactive) |
| Cc1ccccc1CN1C(=O)c2ccccc2Sc2ccc(C(=O)NCCCN3CCOCC3)cc21 | 19.6% (active) |
| CCc1cccc(NC(=O)CCCN2C(=O)C(c3ccccc3)Oc3cccnc32)c1 (stereo unspecified) | 3.46% (inactive) |
| CC(OC(=O)c1ccc2noc(-c3ccccc3)c2c1)C(N)=O (stereo unspecified) | -5.93% (inactive) |
| COc1ccc([N+](=O)[O-])cc1NC(=O)C(C)OC(=O)C1c2ccccc2Oc2ccccc21 (stereo unspecified) | 4.81% (inactive) |
| CCOc1cc(C2C(C(=O)c3ccco3)=C(O)C(=O)N2Cc2ccccc2)ccc1O (stereo unspecified) | 2.24% (inactive) |
